# Results reported in the supplement of paper PMC13380429.
# A number with no mark means an inactive call.
# System: Vero E6 infected with SARS-CoV-2
# Assay: inhibition of SARS-CoV-2 cytopathic effect; higher = more antiviral protection, active = above 15
# Conditions: 48 h
SMILES,inhibition of SARS-CoV-2 cytopathic effect (1 nM) [%],inhibition of SARS-CoV-2 cytopathic effect (8.33 nM) [%],inhibition of SARS-CoV-2 cytopathic effect (100 nM) [%],inhibition of SARS-CoV-2 cytopathic effect (833.33 nM) [%],inhibition of SARS-CoV-2 cytopathic effect (10000 nM)
CCCCC(=O)O[C@]1(C(=O)CO)CC[C@H]2[C@@H]3CCC4=CC(=O)CC[C@]4(C)[C@H]3[C@@H](O)C[C@@]21C [hydrocortisone-valerate],-0.15,3.88,4.88,4.12,-1.55%
Cc1cc(C)c(S(=O)(=O)Nc2ccccc2C(F)(F)F)c(C)c1,2.1,6.17,4.56,2.55,4.64%
CC(=O)N(O)[C@@H]1c2cc(C#N)ccc2OC(C)(C)[C@H]1O,-2.54,0.31,1.05,0.36,3.02%
O=C1C=C2C=C[C@@H]3C[C@@]2(O1)[C@H]1CCCCN31 [securinine],0.7,3.64,2.11,7.21,18.4% (active)
Cc1c2oc3c(C)ccc(C(=O)N[C@@H]4C(=O)N[C@@H](C(C)C)C(=O)N5CCC[C@H]5C(=O)N(C)CC(=O)N(C)[C@@H](C(C)C)C(=O)O[C@@H]4C)c3nc-2c(C(=O)N[C@@H]2C(=O)N[C@@H](C(C)C)C(=O)N3CCC[C@H]3C(=O)N(C)CC(=O)N(C)[C@@H](C(C)C)C(=O)O[C@@H]2C)c(N)c1=O [actinomycin-d],-0.33,1.99,0.83,-8.47,-14.8%
CC(=O)OCC(=O)[C@H]1CC[C@H]2[C@@H]3CCC4=CC(=O)CC[C@]4(C)[C@H]3CC[C@]12C [deoxycorticosterone-acetate],-2.24,0.58,-1.58,-4.23,-0.48%
CCn1cc(-c2cccc(C(F)(F)F)c2)c2sc(C(=N)NC3CCS(=O)(=O)CC3)cc2c1=O,1.59,3.81,1.38,0.93,-7.19%
CC(C)(Oc1ccc(C2CC2(Cl)Cl)cc1)C(=O)O (stereo not given) [ciprofibrate],-2,1.09,-0.52,-2.34,-4.5%
C[C@H](CCC(=O)O)[C@H]1CC[C@H]2[C@@H]3CC[C@@H]4C[C@H](O)CC[C@]4(C)[C@H]3CC[C@]12C [lithocholic-acid],-0.57,0.93,-0.13,0.9,-0.77%
O=C(O)C(F)(F)C(F)(F)C(F)(F)C(F)(F)C(F)(F)C(F)(F)C(F)(F)F [ammonium-perfluorocaprylate],2.29,-0.68,0.56,-0.2,-2.3%
CC(=O)NCC(=O)N[C@H](CCC(=O)O)C(=O)O [N-acetylglycyl-D-glutamic-acid],1.3,-0.41,-0.4,-0.04,1.12%
O=c1c(O)c(-c2ccc(O)cc2)oc2cc(O)cc(O)c12 [kaempferol],-3.6,12,-1.58,1.56,11.2%
C=C1/C(=C\C=C2/CCC[C@]3(C)[C@@H]([C@H](C)/C=C/[C@H](C)C(C)(C)O)CC[C@@H]23)C[C@@H](O)C[C@@H]1O [ercalcitriol],-1.77,0.83,-0.6,2.88,3.34%
O=c1c2ccccc2nc2n1CCc1c-2[nH]c2ccccc12 [rutaecarpine],-1.97,0.36,-0.87,0.6,-0.59%
c1ccc(CCNc2nc(-c3ccccc3)cs2)cc1 [fanetizole],-2.03,1.7,-2.73,-0.64,1.58%
C[C@@H]1CC[C@H]2C(C)(C)[C@H]3C[C@@]12CC[C@@]3(C)O [cedrol],-1.18,-3.1,-1.28,-1.1,-1.09%
